In the library only some 4.4% were active in any assay of this set; here they are far more common.
Mot1-301 SUMO: yeast Mot1-301 growth rescue at high temperature, primary screen, SUMOylation pathway inhibitor project, S. cerevisiae, ATP luminescence, 38.5C | S. cerevisiae Mot1-301 growth rescue; percent above DMSO median, 100 means doubled | growth rescue, % at 18.8 µM | hit rate 1% among 320,000 | AID 2716, 2010;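 active = every valid replicate shows activation above 250% relative to neutral control wells; inactive = the rest, any valid replicate at or below 250%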;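 also: OY570 slx delta 5 strain wells were the positive control but not used for scaling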
TIM10 inh: growth inhibitors of isogenic TIM10 control yeast, primary screen, counter-screen for tim10-1 yeast inhibitor project, luminescence, uHTS; S. cerevisiae TIM10 strain growth, BacTiter-Glo luminescence, 24 h; hit rate 1.4% among 330,000; inhibition, % at 10 µM; AID 463195, 2010;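 active = inhibition of 40% or more at the single tested concentration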;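 also: wild-type TIM10 isogenic control strain grown at permissive 25 °C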
tim10-1 inh: growth inhibitors of tim10-1 mutant yeast, primary screen, luminescence, uHTS; S. cerevisiae tim10-1 ts strain growth, BacTiter-Glo, 24 h; inhibition, % at 20 µM; hit rate 2.2% among 330,000; AID 463190, 2010;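 active = inhibition of at least 40%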;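 also: mutant grown at 25 °C; 0% = DMSO wells with yeast and 100% = wells holding no yeast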
tim23-1 inh: growth inhibitors of tim23-1 mutant yeast, primary screen, luminescence, uHTS. S. cerevisiae tim23-1 growth, BacTiter-Glo luminescence, 24 h. inhibition, % at 20 µM. hit rate 1.3% among 330,000;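 active = growth inhibition of the mutant yeast at or above 50%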;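 also: temperature-sensitive mutant grown at 25 °C; plate controls were DMSO-treated mutant yeast for no effect and medium wells lacking yeast for full effect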
PfHsp90 yeast 2: growth inhibition of PfHsp90-expressing yeast, primary screen, antimalarial PfHsp90 inhibitor project, S. cerevisiae, BacTiter-Glo luminescence, single point, set 2. AID 504621, 2011. hit rate 0.32% among 310,000. inhibition, % at 9.4 µM. BacTiter-Glo ATP, 48 h; yeast lacking PDR1 and PDR3 efflux regulators;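 active = every replicate shows inhibition above about 80%, whatever the replicate mean, limit read from the data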;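 also: 0% = DMSO neutral controls and 100% = 20 µM radicicol positive controls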
TIM10 conf: growth inhibitors of wild-type TIM10 yeast, confirmation, counter-screen for tim10-1 synthetic lethality project, single concentration, luminescence, S. cerevisiae | shares compounds with TIM10 inh | S. cerevisiae tim10 strain growth, BacTiter-Glo luminescence, 24 h | inhibition, % at 10 µM | hit rate 63% among 4,600 | AID 463215, 2010;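 active = inhibition of yeast growth at or above a set limit in either of two replicates at 10 µM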;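 also: this counterscreen used the strain with wild-type TIM10; 0% = yeast with DMSO and 100% = medium wells lacking yeast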
Active calls of the source: *; . = no result given.

SMILES	Mot1-301 SUMO	TIM10 inh	tim10-1 inh	tim23-1 inh	PfHsp90 yeast 2	TIM10 conf
Cc1ccc(C)c(-c2csc(NC(=O)C3=COCCO3)n2)c1	6	13	20	29	.	.
Cc1ccccc1OCc1ccc(C(=O)N2CCOCC2)o1	-8	12	-7	3	-25	.
Cc1cccc(N2CCN(S(=O)(=O)c3ccc(S(=O)(=O)N4CCCC4)cc3)CC2)c1C	74	5	0	5	.	.
CCOC(=O)C1CCCN(C(=O)c2ccc3[nH]c4c(c3c2)CC(C)CC4)C1 (stereo unspecified)	0	73*	23	43	4	22
O=C(Nc1cccc(Cl)c1)c1cc(S(=O)(=O)NCCc2ccc(Cl)cc2)ccc1F	3	41*	30	26	-1	51*
COCCn1c(SCC(=O)Nc2cc(C)cc(C)c2)nnc1C(C)C	7	-7	12	15	1	.
CC(C)CN(C(=O)c1ccc(N2CCCC2=O)cc1)c1c(N)n(Cc2ccccc2)c(=O)[nH]c1=O	-4	10	13	20	-23	.
Cc1cc(O)c(C(=O)/C=C/c2cccc([N+](=O)[O-])c2)c(=O)o1	0	15	12	9	-6	.
O=C(NC1=NCCS1)c1cc(-c2cccc(Br)c2)nc2ccccc12	53	43*	36	47	-13	10
O=C(Nc1ccc2oc(-c3ccncc3)nc2c1)c1cccs1	20	53*	-6	40	30	51*
CC(C)C[C@@H](CN)NC(=O)c1nc[nH]c1C(=O)N[C@@H](CC(C)C)C(=O)CNC[C@H](C)NC(=O)c1nc[nH]c1C(=O)N[C@@H](CC(C)C)C(=O)O	.	.	.	.	-10	.
COc1ccc(-c2cn3cc(C(F)(F)F)cc(Cl)c3n2)cc1	15	52*	29	31	8	37*
COc1cc(NC(=O)C2CCCCC2)c(OC)cc1NC(=O)c1ccccc1	6	9	0	12	3	.
Cc1cccn2cc(-c3ccccc3)nc12	12	0	16	18	-23	.
O=C(CCS(=O)(=O)c1ccccc1)N(CCCN1CCOCC1)c1nc2c(F)cccc2s1	-10	66*	34	-41	10	70*
O=C(Nc1cccc([N+](=O)[O-])c1)N1CCCc2ccccc21	-10	-12	16	15	-21	.
COC(=O)C1(CO)NC(c2ccc(C)cc2)C2C(=O)N(c3ccccc3)C(=O)C21 (stereo unspecified)	-15	2	-4	-12	4	.
Cc1cc(CC(C)C)n(-c2nc3ccccc3c(=O)n2OCc2ccccc2)n1	6	40*	34	38	.	37*
Oc1ccccc1CN1CCN(C(O)(c2ccccc2)c2ccccc2)CC1	7	43*	16	28	21	52*
N#CC(c1nc2ccccc2nc1N1CCCC1)S(=O)(=O)c1ccccc1 (stereo unspecified)	-3	41*	38	28	-24	17
CC1CC(C)CN(S(=O)(=O)c2ccc3c(c2)NC(=O)C(C)C(=O)N3)C1 (stereo unspecified)	10	-9	-12	6	0	.
Cc1ccc(C2CC(C(F)(F)F)n3ncc(C(=O)NCc4ccco4)c3N2)cc1 (stereo unspecified)	-14	47*	36	49	.	32*
Cn1c(CC(=O)NNC(=O)c2ccc(F)cc2Cl)nc2ccccc21	-6	8	6	7	.	.
O=S(=O)(c1ccc2nc(N3CCN(c4ccccc4F)CC3)ccc2c1)N1CCCCC1	1	7	-7	0	-4	.
COc1cc(NC(=O)[C@H]2CCCN2S(=O)(=O)c2cccc3cccnc23)cc(OC)c1OC	-1	-1	-17	5	-10	.
SMILES	Mot1-301 SUMO	TIM10 inh	tim10-1 inh	tim23-1 inh	PfHsp90 yeast 2	TIM10 conf
Cc1cc(Cn2nc(-c3ccccc3)cc2C(=O)NCc2cccc(Br)c2)on1	6	-1	-1	-8	-8	.
COc1ccccc1/C=[N+](\[O-])C1SC(=S)N(C)C1(C)C (stereo unspecified)	16	14	14	13	-13	.
Cc1cc(C)n(-c2nc3ccccc3nc2N2CCC(C)CC2)n1	-8	42*	25	24	.	18
Cc1ccc2nc(NC(=O)c3ccc(-c4nc5ccccc5s4)s3)sc2c1	0	6	7	8	0	.
CCN(c1ccccc1)S(=O)(=O)c1ccc(Cl)c(NC(=O)COC(=O)c2cc(O)c3ccccc3c2O)c1	-24	45*	28	35	.	32*
CC(NC(=O)COC(=O)C12CC3CC(CC(Br)(C3)C1)C2)c1ccccc1 (stereo unspecified)	42	6	9	34	-19	.
COc1ccc(-c2[nH]n(-c3ccc([N+](=O)[O-])cc3)c(=O)c2C=NCc2ccncc2)cc1	7	43*	36	33	22	7
Cc1ccc(/C=N/n2c(COc3ccccc3)n[nH]c2=S)s1	2	48*	39	39	-18	44*
O=C(NCCc1ccccc1)c1ccc(NC(=O)C2CCCC2)cc1	.	.	.	.	6	.
COc1ccccc1/C=C/C1(C(=O)NC2CCCC2)CC(=O)N1c1ccc(F)cc1 (stereo unspecified)	44	41*	38	35	-2	21
O=C(CN1CCN(c2ccc(C(F)(F)F)cn2)CC1)Nc1ccc2c(c1)OCO2	89	-1	-1	0	5	.
Cc1cc(C)nc(OC(C(=O)O)C(OCc2ccccc2)(c2ccccc2)c2ccccc2)n1 (stereo unspecified)	-24	97*	-1	-1	6	6
COc1ccc2nc(NC(=O)C3CCN(S(=O)(=O)c4cccc5nsnc45)CC3)sc2c1	-11	40*	19	18	-9	-24
Cc1ccc(C(=O)c2oc3ccccc3c2N)cc1	16	47*	33	8	-28	29
O=c1c2cc(N3CCOCC3)ccc2[nH]c(=S)n1CCCN1CCN(c2ccccc2F)CC1	6	47*	26	16	.	24*
Cc1ccc(NC(=O)C2CCCO2)c(Br)c1 (stereo unspecified)	-2	8	6	4	9	.
O=C(Nc1nc2ccccc2s1)C1CC(=O)N(c2ccc(Cl)cc2)C1 (stereo unspecified)	228	48*	27	43	-9	-22
Cc1cc(C)nc(NC(=NCCc2c[nH]c3ccccc23)NC(=O)C(C)(C)C)n1	7	11	27	36	12	.
O=C(Cc1ccccc1)N/N=C/c1ccccc1OCc1ccc(Cl)cc1	314	8	18	8	3	.
COc1ccc(N2CC(C(=O)NCCc3ccc(OC)c(OC)c3)CC2=O)cc1 (stereo unspecified)	-8	2	13	2	-34	.
Cc1cc2nc(/C=C/c3cccnc3)[nH]c2cc1C	2	51*	-4	38	6	69*
Cc1ccc(N(CC(=O)Nc2ccc(F)c(Cl)c2)S(=O)(=O)c2c(C)noc2C)cc1	1	64*	38	18	-8	61*
